The text below walks through data of PubChem BioAssay AID1918 (Vanderbilt High Throughput Screening Facility, 2009).

Each structure is given as a SMILES string. Hit rate of the full screen: of about 130,000 compounds, about 2,500 (1.9%) were called active. The sample as a whole holds a higher share of actives than the screen did. Values without a mark were called inactive.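 How the source made its calls: active means signal ratio slope over the read window, or its plate-corrected B-score, at least 3 SD from the plate mean, either direction; inactive means the rest.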

The experiment deals with ATP-sensitive inward rectifier potassium channel 1 (Homo sapiens) (UniProt P48048). In words: Kir1.1 channel activity modulation, library screen – cell-based, thallium flux, MLSMR library, primary screen (AID 1918).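 Further: B-score of the F/F0 ratio slope over 7 to 12 s after thallium.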 The conditions noted are these: Tet-inducible ROMK, thallium flux fluorescence; at 10 µM; actives lie on both sides.
Sequence of ATP-sensitive inward rectifier potassium channel 1 (Homo sapiens) (P48048 whole entry, looked up): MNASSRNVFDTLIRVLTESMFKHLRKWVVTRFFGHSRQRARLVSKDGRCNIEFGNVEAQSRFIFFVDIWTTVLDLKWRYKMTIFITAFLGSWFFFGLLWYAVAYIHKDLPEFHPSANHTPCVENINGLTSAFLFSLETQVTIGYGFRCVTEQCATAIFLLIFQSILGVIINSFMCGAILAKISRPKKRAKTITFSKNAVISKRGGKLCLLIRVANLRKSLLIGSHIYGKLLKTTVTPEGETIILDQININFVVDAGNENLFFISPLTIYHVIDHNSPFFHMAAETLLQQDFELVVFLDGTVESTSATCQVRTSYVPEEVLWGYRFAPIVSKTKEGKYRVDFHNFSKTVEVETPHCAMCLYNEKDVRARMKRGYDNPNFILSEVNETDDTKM
Regarding `O=C(Nc1cccc(Cl)c1N1CCOCC1)c1ccc2c(c1)OCCO2`, the B-score is -0.937. In the case of `Cc1ccc(S(=O)(=O)N(C)C2(C)CCS(=O)(=O)C2)cc1` (stereo not drawn), the B-score is 1.47. Regarding `COC(=O)C1=C(C)NC2=C(C(=O)c3ccccc32)C1c1ccc(-c2ccc(C(=O)O)cc2)o1` (stereo not drawn), the B-score was 3.35 (active). Turning to `Cc1nc(-c2ccccc2)sc1C(=O)/C=C/N(C)C`, the B-score was 0.143. As to `CC(C)OCCCNc1ncnc2c1[nH]c1ccc(F)cc12`, the B-score is -2.49. Consider `COc1ccccc1-n1c(C)nc2cc(C(=O)NCc3ccc4c(c3)OCO4)ccc21`, for which the B-score was 2.52 (active). Take `CCC(c1nnnn1C1CCCC1)N(Cc1cccs1)Cc1cc2cccc(C)c2[nH]c1=O` (stereo not drawn): the B-score was -3.89 (active). The value for `CCCCCCCNc1nc(Cl)nc(NCCO)n1` was -0.271; that for `Nc1ncnc(Nc2cccc(Cl)c2Cl)n1` was -0.357.

In the case of `CCOC(=O)c1c(NC(=O)CCl)sc(C(=O)N(CC)CC)c1C`, the B-score was 1.96 (active). As for `CN(C)/C=C(/C(=O)c1ccccc1Cl)S(C)(=O)=O`, the B-score was 0.383. As to `COC(=O)Cn1cc(/C=C/[N+](=O)[O-])c2ccccc21`, the B-score was -8.61 (active). As for `CCOc1ccc2nc(N3CCCN(C(=O)Nc4ccccc4C)CC3)c(C#N)cc2c1`, the B-score is -5.81 (active). As to `N#Cc1c(-c2ccc(Cl)cc2)c2c([nH]c1=S)CCCC2`, the B-score was -0.344. For `O=C1CN(C(=O)COC(=O)c2cnc(Cl)c(Cl)c2)c2ccccc2N1`, the B-score is -0.857.

Regarding `Cc1csc(NC(=O)CSc2ccc(-c3ccc(F)cc3)nn2)n1`, the B-score was -0.896. For the compound `CCC1(C)Cc2c(sc3nc4n(c(=O)c23)CCCS4)CO1` (stereo not drawn), the B-score was -0.196.

As for `Cc1cc(C)nc(Nc2cc([N+](=O)[O-])ccc2C)n1`, the B-score is -0.867. The value for `Cc1cc([N+](=O)[O-])nn1CCCC(=O)Nc1cccnc1Cl` was 0.471; that for `CCSc1sc(CC)cc1C=O` was 4.04 (active).

As to `COc1cccc(-n2c(=S)[nH]c3c(oc4ccccc43)c2=O)c1`, the B-score was -0.508. As for `Cc1cc(-c2csc(N)n2)c(C)n1Cc1ccccc1`, the B-score was -1.12.

On to `CN1CCNC(=O)C1CC(=O)N1CC=C(c2ccc(F)cc2)CC1` (stereo not drawn), for which the B-score was -0.128. As to `CCOc1cccc(-n2nnnc2-c2ccc(OC)cc2)c1`, the B-score was 2.1. `C/C(=N\NC(=O)CSc1nc2ccccc2c(=O)n1-c1ccccc1C)c1cccs1`: the B-score was 0.111. The value for `Cn1c(CC(=O)Nc2ccccc2)nnc1SCC(=O)c1ccccc1` was 0.607; that for `CCOC(=O)CSc1nc2c(sc(=S)n2CCc2ccccc2)c(=O)n1Cc1ccco1` was 0.0111. For `Cc1ccc(C)c(-n2cc(CN3CCN(C(=O)c4ncn[nH]4)CC3)c(-c3ccccc3)n2)c1`, the B-score is -0.754. With `O=C(Nc1ccccc1Cl)/C(Cl)=C(\Cl)S(=O)c1ccccc1` (stereo not drawn), the B-score was -4.2 (active). The value for `Cc1cs/c(=N\N=C\c2ccc(O)cc2)n1Cc1ccco1` was -2.07; that for `COc1ccc(-c2nc3cnccn3c2NC(C)(C)CC(C)(C)C)cc1O` was -0.227. Consider `O=C(CCC(=O)OCc1ccc(Cl)cc1)Nc1ccccc1`, for which the B-score was 1.21. For `O=S(=O)(c1ccccc1)N(CC(O)CN1CCCCC1)c1ccccc1` (stereo not drawn), the B-score was -0.476. Take `Cc1ccc(C(=O)N/C(=C\c2ccco2)C(=O)N2CCSCC2)cc1C`: the B-score is 1.44. In the case of `CCN(CC)N=Nc1cccc(NC(C)=O)c1`, the B-score is 0.863. Take `COc1cc2nc(CN(C)Cc3ccc(F)cc3)[nH]c(=O)c2cc1OC`: the B-score was 0.927. On to `Cc1nc(NCCN)c(C#N)c2c1COC(C)(C)C2`, for which the B-score was 0.0226. The value for `CC(=O)NC(Cc1ccc(F)c(F)c1)C(=O)NC1CCN(C(=O)c2ccc(C)cc2)CC1` (stereo not drawn) was -0.484.

In the case of `NC(=O)C1CCN(C(=O)COc2cccc3cccnc23)CC1`, the B-score is 0.124. The value for `CCOC(=O)Cc1csc(NC(NC(=O)OCC)(C(F)(F)F)C(F)(F)F)n1` was 1.5; that for `NS(=O)(=O)c1cccc(NC(=O)COC(=O)/C=C/c2ccco2)c1` was 1.2; that for `O=C(Cc1ccc([N+](=O)[O-])cc1)N/N=C/c1ccco1` was -1.24. The value for `Oc1c(C=Nc2cccc3nsnc23)ccc2ccccc12` was -0.773; that for `COc1ccccc1/C=C/CN1CCC(CO)(Cc2ccccc2)CC1` was -2.4 (active); that for `Cc1ccc(-n2c(O)c(C=Nc3ccc(S(=O)(=O)Nc4ncccn4)cc3)c3ccccc3c2=O)cc1C` was 0.113. For the compound `Cc1cc(=O)[nH]c2nnnn12`, the B-score was -0.253.

On to `O=C(COC(=O)c1cnccn1)Nc1cccc2ccccc12`, for which the B-score was 0.345. Regarding `CC(=O)Nc1ccc(OCCC[n+]2cccc(C(=O)[O-])c2)cc1`, the B-score was 0.158.

Regarding `O=C(CCC1CCCN(C(=O)Cc2ccc(F)cc2)C1)N1CCN(c2ccccn2)CC1` (stereo not drawn), the B-score was 2.32. Consider `Cc1ccc2nc3n(c(=O)c2c1)CCC3`, for which the B-score is 0.127. In the case of `O=C(O)c1ccc2c(c1)C(=O)N(c1ccc(/C=C/C(=O)c3ccccc3)cc1)C2=O`, the B-score is -2.93 (active). As for `COc1ccc(C)cc1NC(=O)c1[nH]c(C)c(C(C)=O)c1C`, the B-score is -0.381.

Turning to `O=C(Nc1ccccc1)N1CCN(Cc2ccccc2)CC1`, the B-score is -0.796. As to `COc1ccc(C(CC(=O)O)NC(=O)Cc2ccccc2)cc1` (stereo not drawn), the B-score is -0.208. Take `O=C(NNC(=O)C1C2CCC(C2)C1C(=O)O)c1ccc(Cl)cc1` (stereo not drawn): the B-score is -0.0201. Turning to `COC(=O)C1=CN(C)C=C(C(=O)OC)C1c1ccc(Cl)cc1Cl`, the B-score was 0.118. With `O=C(CCS(=O)(=O)Cc1ccccc1)Nc1ccc2c(c1)OCCO2`, the B-score was 0.0737. In the case of `COc1cccc(NCCC(=O)c2cccc([N+](=O)[O-])c2)c1`, the B-score was 1.54. Take `COc1ccc(NC(=O)c2ccccc2CC[N+](=O)[O-])cc1`: the B-score is 0.216. In the case of `Fc1ccccc1Cn1cnc(NC(=S)NCCc2ccccc2)n1`, the B-score was 0.722. Consider `CC(C)OC(=O)CN1C(=O)C(=O)c2ccccc21`, for which the B-score is -0.327. For `Cc1nn(C)c(Oc2ccccc2)c1[N+](=O)[O-]`, the B-score is 0.573. As to `COC(=O)Cc1nc2ccccc2[nH]1`, the B-score was -0.0215. For the compound `Cc1ccc(SCCC(=O)NCc2ccccn2)cc1`, the B-score is -0.142. On to `COc1ccc(/C=C/C(=O)N2CCCC2)cc1OC`, for which the B-score was 1.08. As for `O=C(COC(=O)c1ccccc1F)Nc1cc(S(=O)(=O)N2CCOCC2)ccc1N1CCCC1`, the B-score was -0.699. Turning to `CC(C(=O)NC1CCCC1)N(c1ccc(Oc2ccccc2)cc1)S(C)(=O)=O` (stereo not drawn), the B-score is -3.71 (active).

Take `COc1ccc(N(CC(=O)Nc2ccc(C)cc2C)S(=O)(=O)c2ccccc2[N+](=O)[O-])c(OC)c1`: the B-score is -0.208. On to `O=C(Cc1ccc(Br)cc1)N1CCN(c2ccccn2)CC1`, for which the B-score was -2.13 (active). The value for `Cc1ccc(N(C(=O)C(F)(F)F)C(C(=O)NC2CCCCC2)c2ccncc2)cc1C` (stereo not drawn) was -0.0116; that for `COC(=O)N/N=C/c1cn(CCCOc2ccc(C)cc2)c2ccccc12` was 0.506; that for `Cc1cccc(-n2c(C)cc(/C=N\NC(=O)c3cccs3)c2C)c1` was 0.454. Consider `Cc1ccc(NC(=O)C(=O)NCC2CCN(C(=O)c3cccc([N+](=O)[O-])c3)CC2)cc1`, for which the B-score was 0.475. With `O=C(CN(C(=O)c1csnn1)c1cccc(F)c1)NCc1ccc(F)cc1`, the B-score is 0.442. Take `Cc1cccc2cc(CN(Cc3nnnn3Cc3ccccc3)C3CCCC3)c(=O)[nH]c12`: the B-score was -4.07 (active). With `O=C1/C(=C\c2ccccc2Cl)SC(=S)N1CCC(=O)N1CCCc2ccccc21`, the B-score was -0.502.

For the compound `COCCNC(=O)/C(C#N)=C/c1nc(N(C)C)n(-c2ccc(F)cc2)c1Cl`, the B-score is -0.0358.

Regarding `COc1ccc(S(=O)(=O)NCC2CCCN(C(=O)c3occc3C)C2)cc1` (stereo not drawn), the B-score was -0.286. Regarding `CCOc1cc(C(=O)N2CCc3cc(OC)c(OC)cc3C2)ccc1OC(F)F`, the B-score was 4.09 (active). In the case of `OCC1(Cc2ccccc2C(F)(F)F)CCN(Cc2cccc3cnccc23)CC1`, the B-score was -2.15.

For `CC(C)CN(CC(C)C)CC(O)CN(c1ccccc1)S(=O)(=O)c1ccccc1[N+](=O)[O-]` (stereo not drawn), the B-score is -2.88 (active).

For the compound `Cc1ccc([N+](=O)[O-])c(OCCCNCC(C)O)c1` (stereo not drawn), the B-score was -0.00821.

For `COc1ccc(CCNC(=O)COC(=O)/C=C/c2cccs2)cc1OC`, the B-score was -0.931. With `COC(=O)COc1cccc2c(=O)n(CC(=O)NCc3ccccc3)ccc12`, the B-score is 2.99 (active).

Turning to `COCCNC(=O)c1ccc(-n2c(SCc3cccnc3)nc3ccccc3c2=O)cc1`, the B-score was -0.255. The value for `CCOC(=O)C1(CC2CCCCO2)CCN(Cc2nc(-c3cccs3)oc2C)CC1` (stereo not drawn) was -0.7; that for `Cc1ccc(C(=O)C[n+]2cc(-c3ccccc3)n3c2CCCCC3)cc1` was -3.3 (active); that for `O=c1[nH]c(N2CCN(Cc3ccc4c(c3)OCO4)CC2)nc2c1CCCC2` was -1.42. For `CN(C)c1ccc(C=C2C(=O)OC3(CCCC3)OC2=O)cc1`, the B-score is -4.03 (active). The value for `CCOc1ncccc1C(=O)OCC(=O)NC1CC1` was 0.144; that for `Cc1cccc(NC(=S)Nc2ccc(Cl)c(Cl)c2)c1` was 0.116. Take `COc1cccc(CN2CCNC(=O)C2CC(=O)N(C)CCc2ccccn2)c1` (stereo not drawn): the B-score is 0.0523. In the case of `Cc1nc2sc3c(c2c(=O)n1NC(=O)CCl)CCCC3`, the B-score was -0.421.

Turning to `CC(Sc1nnnn1C1CCCCC1)C(=O)O` (stereo not drawn), the B-score was 0.253.

`CC(C)C(c1nnnn1C(C)(C)C)N1CCN(Cc2cccnc2)CC1` (stereo not drawn): the B-score was 1.58. As for `COc1ccc(C2C(C(C)=O)=C(O)C(=O)N2c2nccs2)cc1` (stereo not drawn), the B-score was 0.28. For `CN(c1ccccc1)c1ccc(/C=c2\s/c(=C(/C#N)C(=O)C(C)(C)C)n(Cc3ccco3)c2=O)cc1`, the B-score is -5.56 (active).

With `CCOC(=O)C1CCN(S(=O)(=O)c2cc(F)ccc2OC)CC1`, the B-score was -0.346.
